Screening data deposited in PubChem by National Center for Advancing Translational Sciences (NCATS).
A selection: hits, their analogues and other compounds. The true share with any hit is near 6%.
ERK AVP inh = inhibitors of vasopressin-stimulated ERK signaling pathway; AID 995; Potency, µM (highest dose often 57.5 µM), most hits filed as inhibitors; HEK293-V1b, vasopressin-stimulated pERK AlphaScreen; actives 0.99% (n = 72,000); note: nearly all actives have a fitted effect of over 55% in size
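V1b-HEK293 cells; cpd 30 min 37C; 25 nM vasopressin 5 min; lyse 10 min; AlphaScreen beads 5 hr RT. Normalized to DMSO basal and 25 nM vasopressin; AC50 by Hill fit.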
CRE Fsk mod = alters forskolin-stimulated CRE reporter signaling in CHO cells. CHO CRE-bla reporter (cAMP response element driving beta-lactamase), forskolin EC10, beta-lactamase ratio. AID 662. actives 2.5% (n = 71,000). Potency, µM (top dose mostly 38.2 µM), usual class: activators; active = well fitted activation curve with a large enough effect in the signal ratio, with a control signal flat, not every such curve was filed as active; inconclusive = small, poorly fitted or top-dose-only effect, or effect the other way, or a change in a side signal; the % refers to the signal ratio
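Modulation of forskolin-driven signalling is measured in CHO cells carrying a CRE-controlled beta-lactamase reporter. Cells are stimulated with EC10 NKH 477 in the presence of titrated compound for 3 h at 37 °C, then loaded with CCF4 for 2 h at room temperature.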
HEK293 cAMP cs = counter-screen for TSHR agonists: cAMP increase in parental HEK293. parental HEK293 CNG cAMP sensor, membrane potential fluorescence. Potency, µM (titrated, usually from 57.1 µM), hits mostly activators. actives 2.5% (n = 73,000); note: nearly all actives have a fitted effect of over 55% in size
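Parental HEK 293 cells stably expressing a modified CNG channel (no TSHR) report cAMP rise as membrane depolarization. Membrane potential dye with 100 uM RO 20-1724 was loaded for 60 min at room temperature, then compound added for 30 min; fluorescence read at 590 nm.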
TSHR agonist = activates the human thyroid stimulating hormone receptor; HEK293-CNG-TSHR cells (CNG channel as cAMP sensor), membrane potential dye, cAMP; actives 0.48% (n = 73,000); P16473; AID 926; Potency, µM (titrated, usually from 57.1 µM), most hits filed as activators; active = well fitted activation curve with a large enough effect in the main read-out, with a control signal flat, not every such curve was filed as active; inconclusive = small, poorly fitted or top-dose-only effect, or a change in a side signal; inactive = no such curve, though single readings can be large or run the other way; reference of the percent scale not stated here;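 note: the control signal comes from parental cells without the receptor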
Target sequence (P16473 whole entry, looked up): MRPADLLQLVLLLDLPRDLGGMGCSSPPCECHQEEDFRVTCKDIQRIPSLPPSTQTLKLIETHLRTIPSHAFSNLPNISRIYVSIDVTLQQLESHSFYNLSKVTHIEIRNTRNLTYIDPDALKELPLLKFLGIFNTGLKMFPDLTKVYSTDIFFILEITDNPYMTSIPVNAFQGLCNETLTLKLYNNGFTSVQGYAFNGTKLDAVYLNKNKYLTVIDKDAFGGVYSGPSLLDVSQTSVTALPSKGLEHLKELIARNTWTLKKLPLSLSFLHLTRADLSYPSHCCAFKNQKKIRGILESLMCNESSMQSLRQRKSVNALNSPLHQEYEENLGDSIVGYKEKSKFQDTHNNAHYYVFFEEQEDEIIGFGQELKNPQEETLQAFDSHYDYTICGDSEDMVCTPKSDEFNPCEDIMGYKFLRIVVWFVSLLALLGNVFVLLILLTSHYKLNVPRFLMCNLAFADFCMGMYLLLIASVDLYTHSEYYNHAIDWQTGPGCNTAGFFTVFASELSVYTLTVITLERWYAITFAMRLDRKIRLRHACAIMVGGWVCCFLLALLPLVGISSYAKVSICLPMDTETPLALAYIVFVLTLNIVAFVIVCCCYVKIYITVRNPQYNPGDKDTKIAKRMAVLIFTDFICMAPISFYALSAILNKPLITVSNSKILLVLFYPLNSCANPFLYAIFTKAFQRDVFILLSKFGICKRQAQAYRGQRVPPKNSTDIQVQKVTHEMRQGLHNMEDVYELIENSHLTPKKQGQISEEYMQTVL
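HEK 293 cells stably expressing TSHR and a modified CNG channel, with CNG-only parental cells as counterscreen, were preloaded 60 min at room temperature with membrane potential dye containing 100 uM RO 20-1724. Compound exposure was 30 min, and depolarization was read as fluorescence at 590 nm.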
CHO via 24h = cytotoxicity in CRE-bla CHO cells at 24 h | 120 tested, under 10 active | shares compounds with CRE Fsk mod | activity, negative = viability loss, % at 46.1 µM | CRE-bla CHO viability, ATP luminescence, 24 h
CHO via 40h = cytotoxicity in CRE-bla CHO cells at 40 h; shares compounds with CRE Fsk mod; CRE-bla CHO viability, ATP luminescence, 40 h; Potency, µM, usual class: inhibitors; 120 tested, under 10 active
CRE-luc potent = boosts CRE luciferase signal in HEK293 cells; shares compounds with CRE Fsk mod; HEK293 CRE-luc2P, NKH477 EC10 potentiation, luminescence, 4 h; Potency, µM (titrated, usually from 38.3 µM), actives largely listed as activators; actives 80% (n = 120)
Hits are given with their value; i = inactive; ? = inconclusive; nt = not tested or not shown; ! = not confirmed by another sample; [ ] = remark or other dose. Unless noted, calls come from the whole dose curve; as a rule, active = well fitted curve in the direction sought with a large enough effect; inconclusive = small, poorly fitted or top-dose-only effect, or another doubt; inactive = no such curve, though single readings can be large; an effect the other way counts as inactive or inconclusive.

SMILES | ERK AVP inh | CRE Fsk mod | HEK293 cAMP cs | TSHR agonist | CHO via 24h | CHO via 40h | CRE-luc potent
Fc1ccc(C2=Nn3c(Cc4ccccc4)nnc3SC2)cc1 | i | i | i | i | i | i | 13µM
CCC/C=C(\CCC)C(NC(=O)c1ccc(-c2ccccc2)cc1)c1ccc(C(=O)OC)cc1 (centres undefined) | i | i | i | i | nt | nt | nt
CCN(C(=O)c1cn(C)c(=O)c2cc(OC)c(OC)cc12)c1cc(OC)ccc1OC | i | i | i | i[11.4 µM] | i | i | 13µM
OC[C@@H]1O[C@@H](n2cnc3c(SCc4ccccc4)ncnc32)[C@@H](O)[C@H]1O | i[11.5 µM] | i[7.6 µM] | i[11.4 µM] | i[11.4 µM] | nt | nt | nt
Cc1nc(N2CCCC2)c2nnn(Cc3ccccc3Cl)c2n1 | i | 2.5µM | i | i | nt | nt | nt
CO[C@H]1COC(=O)C/C=C\[C@@H](C)COC(=O)[C@@H](OCc2ccccc2)/C=C\[C@@H]1C | i[11.5 µM] | nt | ? | ? | nt | nt | nt
CCOC(=O)CCN1C(=O)[C@H]2[C@H]3[C@H](O)[C@H](O)C/C(=N/NC(=O)OCC)[C@@H]3CC[C@@H]2C1=O | i[11.5 µM] | nt | i[11.4 µM] | i[11.4 µM] | nt | nt | nt
Cc1cc(Nc2ccc(C(C)C)cc2)n2ncnc2n1 | i | ? | i | i | nt | nt | nt
Cc1nn(-c2ccccc2)c2sc(C(=O)n3cccn3)cc12 | i | ? | i | i | nt | nt | nt
Cc1cccc(CNc2ncncc2-c2ccccc2Cl)c1 | i | ? | ? | ? | nt | nt | nt
O=C(c1cc(S(=O)(=O)N2CCOCC2)ccc1F)N1CCCc2ccccc21 | i | i | i | i | i | i | i
Cc1nc(SCC(=O)N2CCCc3ccccc32)c2oc3ccccc3c2n1 | i | 0.5µM | ? | ? | i | i | 4µM
COc1cc(C2NC(=O)NC(C)=C2C(=O)OC(C)(C)C)ccc1OCC(N)=O (centres undefined) | i | i | i | i | i | i | 13µM
CCC/C=C(\CCC)C(NC(=O)c1ccco1)c1ccc(C(=O)OC)cc1 (centres undefined) | i | i | 25µM | ? | nt | nt | nt
O=C1Oc2ccccc2C(=O)/C1=C\N1C(=O)N/C(=C\c2ccccc2O)C1=O | i[11.5 µM] | i[7.6 µM] | i[11.4 µM] | i[11.4 µM] | nt | nt | nt
CO/N=C\c1ccc(C(=O)N2[C@H](c3ccc(C)cc3)[C@@H](C)CC[C@H]2C(=O)OC)cc1 | i[11.5 µM] | nt | 2µM | ? | nt | nt | nt
COCCN1Cc2cccc(C(=O)Nc3cccc(OC)c3)c2C1=O | i | ? | i | i | nt | nt | nt
CCN(CC)CCCNc1oc(-c2ccc(OC)c(OC)c2)nc1C#N | i | i | i | i | nt | nt | nt
Cc1ccc(-n2ncc3c(=O)[nH]c(SCC(=O)N4CCOCC4)nc32)cc1 | i | i | i | i | i | i | ?
CCCC(c1nnnn1CCc1ccccc1)N1CCN(C2CCCC2)CC1 (centres undefined) | i | i | 16µM | ? | nt | nt | nt
CC(=O)N(O)[C@@H]1c2cc(C#N)ccc2OC(C)(C)[C@H]1O | i | nt | i | i | nt | nt | nt
Cn1nc(-c2ccc(N3CCOCC3)c(NS(=O)(=O)c3ccccc3)c2)c2ccccc2c1=O | i | 2µM | i | i | ? | ? | ?
CS(=O)(=O)Nc1ccc(Nc2c3ccccc3nc3ccccc23)cc1 | i[11.5 µM] | i[7.6 µM] | i[11.4 µM] | i[11.4 µM] | nt | nt | nt
CC[C@]1(O)C[C@@H]2CN(CCc3c([nH]c4ccccc34)[C@](C(=O)OC)(c3cc4c(cc3OC)N(C=O)[C@H]3[C@@](O)(C(=O)OC)[C@H](C(=O)OC)[C@@]5(CC)C=CCN6CC[C@]43[C@H]65)C2)C1 | i | 0.5µM | i | i | i | ? | i
C[C@@H]1NCC[C@H](CC(=O)O)[C@H]1CC(=O)O | i[11.5 µM] | i[7.6 µM] | i[11.4 µM] | i[11.4 µM] | nt | nt | nt
SMILES | ERK AVP inh | CRE Fsk mod | HEK293 cAMP cs | TSHR agonist | CHO via 24h | CHO via 40h | CRE-luc potent
CCN(CC)c1ccc(NC(=O)c2cnc3ccccn3c2=O)c(C)c1 | nt | nt | i | i | nt | nt | nt
Cn1c(C(=O)NCCCN2CCCC2=O)cc2c(=O)n(C)c3ccccc3c21 | ? | 4µM | i | i | i | i | 13µM
CCCN(CCC)CCNC(=O)c1cc2c(=O)n(C)c3ccccc3c2n1C | i | i | i | nt | i | i | 13µM
COc1cccc(Cn2c(=O)c(-c3ccccc3)nc3cnc(N(C)C)nc32)c1 | i | ? | i | i | nt | nt | nt
Cc1ccc(C)c(N2CCN(S(=O)(=O)c3ccc4c(c3)OCCO4)CC2)c1 | i | i | i | 25µM | i | i | 13µM
CCN(CC)c1nc2ccccc2n2cnnc12 | i | 13µM | i | nt | i | ? | 13µM
Cn1cccc1C(=O)N1CCC2(CCN(C(=O)Nc3cccc(F)c3)CC2)CC1 | i | i | i | i | nt | nt | nt
Cc1cc(Nc2ccc3ccccc3c2)n2ncnc2n1 | nt | nt | nt | nt | i | i | i
Cn1cccc1C(=O)N1CCC2(CCCN(C(=O)Nc3cccc(C#N)c3)C2)CC1 | i | i | i | i | nt | nt | nt
CCc1nc(SCC(=O)N2CCc3ccccc32)c2oc3ccccc3c2n1 | i | i | i | i | i | i | 14µM
COc1ccc([C@@H]2CNC(=O)C2)cc1OC1CCCC1 | i | 0.01µM! | i | i | i | i | 0.028µM
Cc1nn(-c2ccccc2)c2sc(C(=O)N3CCCCC3)cc12 | i | 3.2µM | i | i | i | ? | 10µM
C[C@@H](CNC(N)=O)NC(N)=O | i[11.5 µM] | i[7.6 µM] | i[11.4 µM] | i[11.4 µM] | nt | nt | nt
CN(C)c1nc(N)nc(CSc2n[nH]c(-c3ccccc3)n2)n1 | i | 1.6µM | i | i | i | i | 13µM
CCCN(CCC)c1nc2ccccc2n2c(C)nnc12 | i | i | i | i | i | i | 10µM
CCOC(=O)c1ccccc1NC(=O)c1cc(S(=O)(=O)N2CCOCC2)ccc1F | ? | 10µM | i | i | i | i | 13µM
Cc1nc(SCC(=O)Nc2ccccc2)c2oc3ccccc3c2n1 | i | 0.5µM | i | 16µM | i | i | 5µM
COC(=O)c1c(NC(=O)c2ccco2)sc2c1C(C(=O)OC)CC2 (centres undefined) | i | ? | i | nt | nt | nt | nt
COc1cc(/C=C\C(=O)N2CCCCC2=O)cc(OC)c1OC | nt | ? | i | i | nt | nt | nt
Cc1ccc(OCC(=O)Nc2ccc3c(c2)nc(CCN2CCOCC2)n3C)cc1 | i | ? | 25µM | ? | nt | nt | nt
CCCC[C@@H]1C[C@H]1C(NC(=O)c1ccco1)c1ccccc1C(F)(F)F (some centres undefined) | i | i | 31.6µM | ? | nt | nt | nt
CC(=O)OC1CC[C@@]2(C)C(CC[C@@]3(C)C2CC=C2C4CC(C)(C)CC[C@]4(C(=O)O)CC[C@@]23C)C1(C)C (some centres undefined) | i | nt | nt | nt | nt | nt | nt
O=c1[nH]c(SCc2ccccc2Cl)nc2c1cnn2-c1ccccc1 | nt | 0.79µM | i | i | i | i | 6.3µM
CCn1cc(C(=O)Nc2ccc3c(c2)OCCO3)c2cc(OC)c(OC)cc2c1=O | nt | 1.3µM | i | i | i | i | 0.71µM
COC(=O)[C@@]1(Cc2ccc(F)cc2)[C@H]2c3cc(C(=O)N(C)C)n(Cc4cc(F)c(F)c(F)c4)c3C[C@H]2CN1C(=O)c1ccccc1 | i | i | i | i | nt | nt | nt
CCCCCCCCCCCCCCC1CO1 (centres undefined) | i | i | i | i | nt | nt | nt
Cc1cc(-c2nnc3n2N=C(c2ccc(-c4ccccc4)cc2)CS3)n[nH]1 | i | ? | 32µM | ? | i | ? | 1.6µM
